Measurements reported in PubChem BioAssay (NCATS).
“And” between values parts separate entries of the source, which are not always exact repeats. Equal values may be shown once. Results filed as inconclusive are left out. A call without a number means that no potency is given here. Unmarked numbers belong to inactive results. The source made the active and inactive calls. The call rests on the fitted dose curve; in most records, active means well fitted cell-killing curve with a large enough effect; inconclusive means small, poorly fitted or top-dose-only effect, or effect the other way; inactive means no such curve, though single readings can be large or run the other way.

Columns and labels:
[1] = Viability qHTS for spleen associated tyrosine kinase inhibitor (SYKi) naive MV4-11 cells (AID 1963823); further: nearly all actives have a fitted effect of over 40% in size
Method in brief: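 In this viability screen, compounds acted on SYK inhibitor naive MV4-11 cells for three days (72 hr, 37 C). Remaining viable cells were measured by CellTiter-Glo luminescence following a 10 min room-temperature development.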

[2] = Viability qHTS for spleen associated tyrosine kinase inhibitor (SYKi) drug resistant MV4-11 cells (AID 1963824); further: nearly all actives have a fitted effect of over 35% in size
Method in brief: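 SYK inhibitor-resistant MV4-11 AML cells, 500 per well, added to predispensed compounds and incubated 72 hr at 37 C, 5% CO2. Viability measured by CellTiter-Glo luminescence after 10 min at room temperature.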
Potency means the concentration at half of the fitted maximal effect.

Row | Structure (SMILES) | Potency [1] | Potency [2] | viability (% of control) [1] | viability, % of control [2]
1 | Cc1ccc(S(=O)(=O)c2ccc([N+](=O)[O-])o2)cc1 | 0.461 µM (active) | 0.411 µM (active) |  | 
2 | CN(C)C/C=C/C(=O)Nc1cc2c(Nc3ccc(F)c(Cl)c3)ncnc2cc1OC1CCOC1 (stereo unspecified) | 1.16 µM (active) | 1.3 µM (active) |  | 
3 | CC1(O)CC(O)C2C(C(=O)O)=COC(OC3OC(CO)C(O)C(O)C3OC(=O)/C=C/c3ccc(O)cc3)C21 (stereo unspecified) | inactive | inactive |  | 
4 | CCCOC(c1cc2nccc(C(=O)O)c2[nH]1)c1ccccc1Cl (stereo unspecified) | inactive | inactive |  | 
5 | O=C(NCc1ccc(OC(F)(F)F)cc1)C1c2ccccc2C(=O)N1C1CCOCC1 (stereo unspecified) | inactive | inactive |  | 
6 | O=c1[nH]c2ccccc2n1CCCN1CCN(C(c2ccccc2)c2ccccc2)CC1 | 15 µM (active) | 11.9 µM (active) |  | 
7 | Cc1ccc(C(C)C)c(O[C@@H]2O[C@H](CO)[C@@H](O)[C@H](O)[C@H]2O)c1 | inactive | inactive |  | 
8 | CC(C)(O)/C=C1/C(=O)C(C)(C)C(=O)C(C)(C)C1(O)O[C@@H]1O[C@H](COC(=O)c2cc(O)c(O)c(O)c2)[C@@H](O)[C@H](O)[C@H]1O (stereo partly specified) | inactive | inactive |  | 
9 | CN(C)C(=O)COC(=O)c1cc(-c2ccc(C3CCNCC3)cc2)c2ccc(-c3ccc(C(F)(F)F)cc3)cc2c1 | 4.61 µM (active) | 5.17 µM (active) |  | 
10 | CCn1c(-c2nonc2N)nc2c(C#CC(C)(C)O)ncc(OCC3CCCNC3)c21 (stereo unspecified) | 13 µM (active) | 8.2 µM (active) |  | 
11 | COC(=O)C1=COC(OC2OC(CO)C(O)C(O)C2O)C2C(COC(=O)/C=C/c3ccc(O)cc3)C(O)C(O)C12 (stereo unspecified) | inactive | inactive |  | 
12 | C[C@@H](O)[C@H](N)C(=O)N1CCC[C@H]1C(=O)N1CCC[C@H]1C(=O)N[C@H](C(N)=O)[C@@H](C)O |  |  | 90.2% [at 9.25 µM] | 81.3% [at 9.25 µM]
13 | O=C(c1ccc(-c2ccc(Cl)cc2)o1)N(Cc1ccccn1)c1ccc(N2CCNCC2)cc1 | 13 µM (active) | 9.2 µM (active) |  | 
14 | OC/C=C/c1ccc(O[C@@H]2O[C@H](CO)[C@@H](O)[C@H](O)[C@H]2O)cc1 | inactive | inactive |  | 
15 | Cc1ccc(NS(=O)(=O)c2cc3c(cc2N[C@@H](C)CO)NC(=O)CC3)cc1Cl | 16.4 µM (active) | 11.6 µM (active) |  | 
16 | COC(=O)C1=CO[C@@H](O[C@@H]2O[C@H](CO)[C@@H](O)[C@H](O)[C@H]2O)[C@@H]2[C@@H](C(=O)O)CC[C@H]12 | inactive | inactive |  | 
17 | C/C=C/C1OC2=C(C(=O)OC2(C)O)C(O)C1O (stereo unspecified) | inactive | inactive |  | 
18 | CC/C=C/C=C/C1(C)OC(CC(CO)OC)=CC1=O (stereo unspecified) | 20.6 µM (active) | 23.1 µM (active) |  | 
19 | NC1CCCN(c2c(/C=C3\SC(=O)NC3=O)cccc2-c2ccccc2)C1 (stereo unspecified) | 2.06 µM (active) and 3.72 µM (active) | 8.2 µM (active) and 13.2 µM (active) |  | 
20 | CC(=O)OC1C(=O)C2(C)C(O)CC3OCC3(OC(C)=O)C2C(OC(=O)c2ccccc2)C2(O)CC(OC(=O)C(O)C(NC(=O)c3ccccc3)c3ccccc3)C(C)=C1C2(C)C (stereo unspecified) | 0.0058 µM (active) | 0.0073 µM (active) |  | 

Row | Structure (SMILES) | Potency [1] | Potency [2] | viability (% of control) [1] | viability, % of control [2]
21 | COc1cc(OC)cc(-c2ccc3c(-c4ccc(F)cc4)[nH]nc3n2)c1 | inactive | inactive |  | 
22 | C=C(C)C(=O)OC1[C@@H]2C(=C)C(=O)O[C@@H]2C[C@@H](C)[C@@H]2C=CC(=O)[C@@]12C (stereo partly specified) | 2.27 µM (active) | 2.86 µM (active) |  | 
23 | Cc1cc2c(F)c(Oc3ncnn4cc(OCC(C)OC(=O)C(C)N)c(C)c34)ccc2[nH]1 (stereo unspecified) | 10.3 µM (active) | 8.2 µM (active) |  | 
24 | C/C=C1\[C@H](OC2OC(COC3OC(CO)C(O)C(O)C3O)C(O)C(O)C2O)OC=C(C(=O)OC)[C@H]1CC(=O)OCCc1ccc(O)cc1 (stereo partly specified) | inactive | inactive |  | 
25 | C=C(C)C(=O)O[C@H]1C[C@@](C)(O)C2(O)CCC(C)(/C=C3/OC(=O)C(COC)=C31)O2 (stereo partly specified) | 0.718 µM (active) | 0.453 µM (active) |  | 
26 | C/C=C/C1=CC2=C(CO1)C(=O)C(C)(OC(=O)c1c(C)cc(O)cc1OC)C(O)C2 (stereo unspecified) | 5.7 µM (active) | 5.08 µM (active) |  | 
27 | CC1(O)CCC2C(C3C1CCC3(C)O)C2(C)C (stereo unspecified) | inactive | inactive |  | 
28 | CC1(C(=O)O)CCCC2(C)C3=CCC4CC3(CCC12)CC4CO (stereo unspecified) | inactive | inactive |  | 
29 | C/C=C1\[C@H](O[C@@H]2O[C@H](CO)[C@@H](O)[C@H](O)[C@H]2O)OC=C(C(=O)O)[C@H]1CC(=O)OCCc1ccc(O)cc1 | inactive | inactive |  | 
30 | COc1cc2c(cc1O)CC(O)(CO)C(CO)C2c1ccc(OC2OC(CO)C(O)C(O)C2O)c(OC)c1 (stereo unspecified) | inactive | inactive |  | 
31 | C/C=C/C=C/C(O)=C1\C(O)=C(C)C(=O)[C@@]2(C)OC(=O)[C@@](C)(NC(=O)/C=C/C(=O)O)[C@@H]12 | inactive | inactive |  | 
32 | CC(=O)N1c2ccccc2C2(O)CC3C(=O)NC(CC(C)C)C(=O)N3C12 (stereo unspecified) | inactive | inactive |  | 
33 | CCC1CC2C(C)=CC3CCCCC3C2(C)C2(OC(=O)C(C)(O)OC2=O)O1 (stereo unspecified) | 12.8 µM (active) | 10.1 µM (active) |  | 
34 | CCOC(=O)CCC(=O)O[C@H]1[C@H](O[C@@H]2[C@@H](C)[C@H](O[C@H]3C[C@@](C)(OC)[C@@H](O)[C@H](C)O3)[C@@H](C)C(=O)O[C@H](CC)[C@@](C)(O)[C@H](O)[C@@H](C)C(=O)[C@H](C)CC2(C)O)O[C@H](C)C[C@@H]1N(C)C (stereo partly specified) | inactive | inactive |  | 
35 | C=C1CCC(OC(C)=O)C2(C)CC3(O)OC(=O)C(C)=C3CC12 (stereo unspecified) | inactive | inactive |  | 
36 | COCC1OC(OC(C)(C)C2CCC3(C)C=C(C4CCC5C4(C)CC(O)C4OC(C(C)(C)OC6OC(CO)C(O)C(O)C6NC(C)=O)CCC45C)CCC3O2)C(NC(C)=O)C(O)C1O (stereo unspecified) |  |  | 92.4% [at 9.25 µM] | 108% [at 9.25 µM]
37 | COc1cc(O)cc(C)c1C(=O)O[C@H]1[C@@H](O)[C@@H](n2ccc(=O)[nH]c2=O)O[C@@H]1CO | inactive | inactive |  | 
38 | CC(C)C[C@H](NC(=O)[C@@H]1O[C@H]1C(=O)O)C(=O)NCCCCN=C(N)N | inactive | inactive |  | 
39 | COc1cc(O)cc(O[C@@H]2O[C@H](CO)[C@@H](O[C@@H]3OC[C@](O)(CO)[C@H]3O)[C@H](O)[C@H]2O)c1OC | inactive | inactive |  | 
40 | COc1cc(C(O)C(CO)Oc2ccc(CCCO[C@@H]3O[C@@H](C)[C@H](O)[C@@H](O)[C@H]3O)cc2OC)ccc1O (stereo partly specified) | inactive | inactive |  | 

Row | Structure (SMILES) | Potency [1] | Potency [2] | viability (% of control) [1] | viability, % of control [2]
41 | C=CC(=O)N1CCCN(c2cc(NCCC(=O)O)nc(-c3ccccn3)n2)CC1 | inactive | inactive |  | 
42 | CCC(C)(O)C(O)C(=O)OCc1ccc(O[C@@H]2O[C@H](CO)[C@@H](O)[C@H](O)[C@H]2O)c(OC)c1 (stereo partly specified) | inactive | inactive |  | 
43 | CCCCC(=O)N(Cc1ccc(-c2ccccc2-c2nn[nH]n2)cc1)C(C(=O)O)C(C)C (stereo unspecified) | inactive | inactive |  | 
44 | Cc1nc(Nc2ccc(F)cc2)nc(N2CCc3ccccc3C2C)c1C (stereo unspecified) | 20.6 µM (active) | 14.6 µM (active) |  | 
45 | CC1CC[C@]2(C(=O)O)CC[C@]3(C(=O)O)C(=CCC4[C@@]5(C)CC[C@H](OC6OC(C)C(O)C(OC7OC(CO)C(O)C(O)C7O)C6O)C(C)(C)C5CC[C@]43C)C2C1C (stereo partly specified) | inactive | inactive |  | 
46 | Cn1sc(=O)n(Cc2ccccc2)c1=O | 2.59 µM (active) | 2.91 µM (active) |  | 
47 | CC(=O)O[C@@](C)(C(=O)/C=C/C(C)(C)O)[C@H]1[C@H](O)C[C@@]2(C)[C@@H]3CC=C4[C@@H](C=C(O)C(=O)C4(C)C)[C@]3(C)C(=O)C[C@]12C | 0.317 µM (active) | 0.252 µM (active) |  | 
48 | OC[C@H]1O[C@@H](O[C@H]2[C@H](OCCc3ccccc3)O[C@H](CO)[C@@H](O)[C@@H]2O)[C@H](O)[C@@H](O)[C@@H]1O | inactive | inactive |  | 
49 | Cc1cc(NC(=O)c2cccc(NC(=O)/C=C/CN(C)C)c2)ccc1Nc1nccc(-c2cccnc2)n1 | 2.06 µM (active) | 2.31 µM (active) |  | 
50 | C=C1[C@@H]2CC[C@@]3(C)[C@H](c4ccoc4)OC(=O)C[C@]13O[C@H]1CC(=O)C(C)(C)[C@H](C(O)C(=O)OC)[C@]12C (stereo partly specified) | inactive | inactive |  | 
51 | C=C[C@H]1[C@H](O[C@@H]2O[C@H](CO)[C@@H](O)[C@H](O)[C@H]2O)OC=C(C(=O)OC)[C@H]1CCO | inactive | inactive |  | 
52 | CC1OC(OC2C(CO)OC(OCC3OC(OC(=O)C45CCC(C)(C)CC4C4=CCC6C7(C)CCC(OC8OC(C(=O)O)C(O)C(OC9OC(CO)C(O)C(O)C9O)C8O)C(C)(C)C7CCC6(C)C4(C)CC5)C(O)C(O)C3O)C(O)C2O)C(O)C(O)C1O (stereo unspecified) |  |  | 92.6% [at 9.25 µM] | 105% [at 9.25 µM]
53 | C[C@H]1[C@@H](O)[C@H](O)C2[C@]3(C)C([C@@H](O)[C@H]4OC(=O)[C@@H]1[C@@]24C)[C@](C)(O)C=C[C@H]3O[C@@H]1O[C@H](CO)[C@@H](O)[C@H](O)[C@H]1O (stereo partly specified) | inactive | inactive |  | 
54 | N#Cc1ccc(-c2ccc(S(=O)(=O)Nc3cccc(N)n3)cc2)cc1 | 8.2 µM (active) | 7.31 µM (active) |  | 
55 | OCC(CO)(CO)NCC(O)Cn1c2ccc(Cl)cc2c2cc(Cl)ccc21 (stereo unspecified) | 20.6 µM (active) | 11.6 µM (active) |  | 
56 | C=C1C(=O)O[C@@H]2/C=C(\C)CC/C=C(/C=O)[C@H](OC)[C@@H](OC(=O)C(C)C)[C@@H]12 | 4.04 µM (active) | 2.55 µM (active) |  | 
57 | C/C=C1\[C@H](O[C@@H]2O[C@H](CO)[C@@H](O)[C@H](O)[C@H]2O)OC=C(C(=O)OC)[C@H]1CC(=O)OC | inactive | inactive |  | 
58 | COC(=O)C12C(=O)C(C)=C(O)C1(C)C(C)=CC1C34CCC(OC3=O)C(C)(C)C4CCC12C (stereo unspecified) | inactive | inactive |  | 
